This note sets out measurements from PubChem BioAssay (NCI).

SMILES strings stand for the structures. Values joined by “and” are separate entries in the source; they are usually repeats but may differ in a detail not shown here. Identical values can stand only once. Compounds without any hit were thinned out: in the full panel of roughly 83,000, 20% have a hit.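 Single-concentration screen, 48 h exposure, 96-well plates. Endpoint: percent growth. Below 10 = active.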 Unmarked numbers belong to inactive results. Active and inactive are the calls of the source.

For the first experiment, the system named is SN12C renal. Description: NCI-60 one-dose screen, 48 h (100 = growth as untreated, 0 = no growth, -100 = all killed). The following applies: 0.0025 µM. Here is the method: Growth inhibition of the SN12C human tumor cell line is measured as a screen for anti-cancer activity. Cells are grown in 96 well plates and exposed to the test compound for 48 hours. Compounds are tested at a single concentration, which is 10^-5 M for most compounds. The reported endpoint is percent growth (GI% or GIPRCNT), where numbers from 0 - 100% represent growth inhibition, and numbers from -100% - 0 represent cell death. For example, a value of 40 represents 60% growth inhibition. A value of 0 means no net growth occurred over the course of the experiment. A value of -40 indicates 40% of cells at the beginning of the experiment died by the end of the experiment. A value of -100 means all cells are dead at the end of the experiment.
NCI-60 Human Tumor Cell Lines Screen was performed using the standard one-dose NCI protocol, which is described in more detail at https://dtp.cancer.gov/discovery_development/nci-60/default.htm.
Compounds with GIPRCNT values below 10 were considered active. Activity score was based on GIPRCNT using the following formula: […]
Score is 0 for GIPRCNT values of 100 or above, 50 for GIPRCNT values of 0, and 100 for GIPRCNT values of -100.
`COc1cccc2c1C(=O)c1c(O)c3c(c(O)c1C2=O)C[C@@](O)(C(=O)CO)C[C@@H]3OC1CC(N)C(O)C(C)O1` (stereo not given in full): the growth is 104%.

The experiment is the same for the next values; noted with them: 1 µM.
For `COc1cccc2c1C(=O)c1c(O)c3c(c(O)c1C2=O)C[C@@](O)(C(=O)CO)C[C@@H]3OC1CC(N)C(O)C(C)O1` (stereo not given in full), the growth is -4.11% (active).

The experiment is the same for the next values; noted with them: 2.5 µM.
For the compound `COc1cccc2c1C(=O)c1c(O)c3c(c(O)c1C2=O)C[C@@](O)(C(=O)CO)C[C@@H]3OC1CC(N)C(O)C(C)O1` (stereo not given in full), the growth is 2.46% (active).

Staying with this experiment, now noted: 10 µM.
Consider `O=C(Nc1ccc(C(=O)O)c(O)c1)c1ccccc1`, for which the growth was 95.2% and 101%.
Still for that read-out and setting: for `CN(C)C(=S)SC(=S)N(C)C` the value was 101% and 103%; for `COc1cccc2c1C(=O)c1c(O)c3c(c(O)c1C2=O)C[C@@](O)(C(=O)CO)C[C@@H]3OC1CC(N)C(O)C(C)O1` (stereo not given in full), 12%; for `COC1OCC(O)C(O)C1O` (stereo not given), 103%.
The same measure, in the same setting: with `CN1CCN(CCCN2c3ccccc3Sc3ccc(C(F)(F)F)cc32)CC1` the figure was 57%; with `NNc1c2ccccc2nc2ccccc12`, 52.2%; with `O=C(/C=C/c1ccccn1)c1ccccc1`, 61.2%.
The same measure, in the same setting: for `O=C(C(=Cc1ccccc1)C(=O)c1ccccc1)c1ccccc1` the value was 78.6% and 82.7%.
Regarding `CCCC1CCC(=C2C(=O)CCC2=O)O1` (stereo not given), the growth is 90.5% and 101%.
On the same count and under the same terms, for `CC(C)(C)CC(C)(C)c1ccc(OCCO)cc1` the value was 103%; for `O=c1ccn(C2CC(O)C(COC(c3ccccc3)(c3ccccc3)c3ccccc3)O2)c(=O)[nH]1` (stereo not given), 95.9%; for `O=C(/C=C/c1cccnc1)c1ccccc1`, 100%.
On to `COC(=O)C1=COC(C)C2C[n+]3ccc4c([nH]c5ccccc54)c3CC12` (stereo not given), for which the growth was 95.9% and 78.7%.
On to `OC(CN1CCCC2CCCCC21)c1cc2ccccc2c2ccccc12` (stereo not given), for which the growth is 49.7%.
Same read-out and setting: with `NC(=O)SCC(=O)NNc1ccccc1` the figure was 94.9%; with `COc1cccc2c1C(=O)c1c(O)c3c(c(O)c1C2=O)C[C@@](O)(C(C)=O)C[C@@H]3OC1CC(N)C(O)C(C)O1` (stereo not given in full), 8.87% (active); with `NC1=C(Cl)C(=O)c2ccccc2C1=O`, 62.5%.
Turning to `O=[N+]([O-])C1=C(c2ccccc2)SC=C(c2ccccc2)S1`, the growth is 73.7%.
On the same count and under the same terms, with `OCC(O)C(O)C(O)C(/C=N/Nc1ccccc1)=N/Nc1ccccc1` (stereo not given) the figure was 95.9%; with `CCCCCCCCCCSC(=N)N`, 60.9%; with `N=S(c1ccccc1[N+](=O)[O-])c1ccccc1[N+](=O)[O-]`, 84.9%.
Turning to `Cc1cc(O)c(C(C)C)cc1Cl`, the growth was 104%.
Same read-out and setting: for `Cc1nc(N=C(N)N)nc2ccc3ccccc3c12` the value was -22.6% (active); for `Clc1cc(Cl)c(Cl)nn1`, 98%.
The same measure, in the same setting: with `O=C(O)COc1ccc(OCC(=O)O)cc1` the figure was 2.58% (active); with `CC1=CC(C)=Nc2ccc(Cl)cc2N1`, 104%.
As for `CCCCCCCCCCCCSC(=NC)NC`, the growth is 39.4% and 60.4%.
Still for that read-out and setting: for `Nc1nc(=S)c2ncn(C3OC(CO)C(O)C3O)c2[nH]1` (stereo not given) the value was 107% and 26%; for `COc1ccc(CC(=O)c2ccc(O)cc2O)cc1`, 123%.
Still for that read-out and setting: for `CSC1SCC2C(=O)N(C)C(C(C)C)C(=O)OCC(NC(=O)c3cnc4ccccc4n3)C(=O)NC(C)C(=O)N(C)C1C(=O)N(C)C(C(C)C)C(=O)OCC(NC(=O)c1cnc3ccccc3n1)C(=O)NC(C)C(=O)N2C` (stereo not given) the value was 8.11% (active); for `Clc1ccc(/C=C/c2ccccn2)c(Cl)c1`, 94.4%.
Still for that read-out and setting: for `CS(=O)(=O)OC1CC(n2ccc(=O)[nH]c2=O)OC1COC(c1ccccc1)(c1ccccc1)c1ccccc1` (stereo not given) the value was 103%; for `CC(=O)OCC(OC(C)=O)C(OC(C)=O)C(OC(C)=O)C(OC(C)=O)C(/C=N/Nc1ccccc1)=N/Nc1ccccc1` (stereo not given), 78.7%; for `O=C1C=CC(=CC=C2C=CN(CCCCCCCCCCCO)C=C2)C=C1`, 10.4%.
Take `NNc1ccc2ccccc2c1`: the growth is 94.7% and 102%.
Same read-out and setting: with `CCC(C)(C)c1cc(O)c(C(C)(C)CC)cc1O` the figure was 36.5%.

Still in this experiment, the particulars now being: 100 µM.
Turning to `O=c1ccn(C2CC(O)C(COC(c3ccccc3)(c3ccccc3)c3ccccc3)O2)c(=O)[nH]1` (stereo not given), the growth is 38.8%.
